“And” between values parts separate entries of the source, which are not always exact repeats. Identical values can stand only once. The source made the active and inactive calls.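 Rule for the calls: active = relative GCLC transcription at 1 µM of at least 250%; inconclusive = relative GCLC transcription at 1 µM between 200% and 250%; inactive = relative GCLC transcription at 1 µM under 200%.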
Assay: qHTS of Nrf2 Activators: Hit Validation in GCLC Induction Assay
Details: Hepa1c1c7 cells, GCLC mRNA qPCR, 24 h; at 1 µM; stronger effect = higher value
Excerpt: Many diseases have some form of oxidative stress injury and ties to inflammation, causing a host of problems for the patient. The antioxidant response element (ARE) plays an important role in alleviating the harmful effects of oxidative stress. The antioxidant response element (ARE) is a transcriptional regulatory element involved in the activation of genes coding for a number of antioxidant proteins and detoxifying enzymes. These enzymes work in concert to protect tissues from oxidative insults and chemical toxicities in human hepatocytes and immune cells. The protective effects of ARE activation are primarily triggered through Nrf2 (NF-E2-related factor) binding to and activating AREs. It is known that Nrf2 controls the production of over 250 antioxidant and detoxification proteins (Hu et al., 2006), thereby protecting tissues by increasing cellular antioxidant content and suppressing inflammatory signaling pathways. The transcription factor Nrf2 is a central link between oxidative chemicals, such as phenolic antioxidants and electrophilic compounds, and the activation of ARE. Nrf2 levels are constitutively low as a consequence of its interaction with Keap1, which targets its degradation (Zipper and Mulcahy, 2002). Electrophiles react with key cysteine residues in Keap1, releasing Nrf2 and allowing its translocation to the nucleus. Once within the nucleus, Nrf2 complexes with coactivators such as p300, and binds to the AREs to induce gene transcription of cytoprotective enzymes, resulting in the prevention of toxicity. Activation of Nrf2 protects tissues by increasing cellular antioxidant content and suppressing inflammatory signaling pathways. Identifying novel and potent Nrf2 activators by using the AREc32 cell line to detect ARE activation by small molecules will lead to the identification and development of probes to study protective pathways in multiple tissues. These specific probes are essential to study the ARE pathway, and eventually to determine whether this pathway does activate genes that could protect against a host of diseases, including cardiovascular diseases, obesity, diabetes, Alzheimer's, and Parkinson's disease. This project's aim is to identify novel and potent Nrf2 activators by using the AREc32 cell line to detect ARE activation by small molecules, which will lead to the identification and development of probes to study the ARE pathway. Compounds that were identified in the primary screen were tested in this secondary assay to assess whether a hit also activates Nrf2 transcription of the target gene GCLC. NIH Chemical Genomics Center [NCGC] NIH Molecular Libraries Probe Centers Network [MLPCN] MLPCN Grant: DK081461 Assay Submitter (PI): Curtis Klaassen, University of Kansas Medical Center
Hepac1c7 cells were seeded into 24-well plates at a density of 30,000 cells/well in 1 mL complete media per well and cultured overnight to allow attachment. Cells were treated the next day with compounds (1 uM)or positive control for 24 h. Total RNA samples were then isolated by using RNAzol B reagent (Tel-Test, Inc., Friendswood, TX) according to the manufacturer's protocol. Total RNAs were reverse-transcribed into cDNA by High Capacity cDNA Archive Kits (Applied Biosystems, Foster City, CA) and the resulting cDNA was used for real-time PCR analysis using SYBR(R) Green PCR Master Mix in a 7900HT Fast Real-Time PCR System.

Relative GCLC transcription, 461%:
COc1ccccc1NC(=O)c1cc(Cl)nc2ccccc12

Relative GCLC transcription, 369%:
O=C(Nc1cccc2ncccc12)c1ccc(Cl)cc1

Relative GCLC transcription, inactive:
CS(=O)(=O)c1nc(S(=O)(=O)c2ccc(Cl)cc2)c(N2CCOCC2)s1 148%, Clc1ccc2c(NCc3ccccn3)ncnc2c1 181%, O=C(Nc1ncnc2sc3c(c12)CCCCC3)c1ccco1 109% and 134%, Cc1nc(NCc2ccco2)nc2c1C(=O)CC(C)C2 (stereo not given) 158%, O=C(Nc1ncnc2sc3c(c12)CCC3)c1ccco1 122%, COc1ccc(NC(=O)c2cc(-c3ccco3)on2)c(OC)c1 155%, COc1ccc(NC(=O)c2cc(-c3cccs3)on2)c(OC)c1 157%, COC(=O)c1c(NC(=O)c2ccccc2)sc(C(N)=O)c1C 120%
